# This is part of a sample that, as a whole, favours compounds with a hit. Of some 79,000 tested, about 15% had one in any assay. Values without a mark were called inactive. Active and inactive are the calls of the source. No stated cut-off is given here; in the data, active means growth inhibition above about 70%; inactive means the rest.
# What was measured:
# [1] = NCI Yeast Anticancer Drug Screen. Data for the mlh1 strain (AID 171);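 further: 0% = growth of vehicle-treated control cultures of the same strain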; settings: S. cerevisiae mlh1 strain growth inhibition, hits give high values
# Method in brief: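 Yeast carrying a defined genetic alteration in DNA damage repair or cell cycle control were exposed to test compounds. Growth inhibition was measured relative to vehicle-treated controls.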
# [2] = NCI Yeast Anticancer Drug Screen. Data for the sgs1 strain (AID 173);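 further: 0% = growth of vehicle-only control cultures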; settings: S. cerevisiae sgs1 mutant, hits give high values
# Method in brief: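 Yeast mutant strains carrying defined defects in DNA damage repair or cell cycle control were exposed to test compounds. Growth inhibition was scored against vehicle-treated controls.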
# [3] = NCI Yeast Anticancer Drug Screen. Data for the rad18 strain (AID 177); settings: S. cerevisiae rad18 mutant growth inhibition, hits give high values
# Method in brief: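 Yeast carrying a defined DNA damage repair alteration were exposed to compounds. Growth inhibition was expressed relative to vehicle-treated controls.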
# [4] = NCI Yeast Anticancer Drug Screen. Data for the rad52 strain (AID 147);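 further: 0% = growth of vehicle-treated control cultures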; settings: S. cerevisiae rad52 mutant growth inhibition, hits give high values
# Method in brief: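 Yeast strain carrying a DNA damage repair alteration was exposed to test compounds. Growth inhibition was measured relative to vehicle-treated controls.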
# [5] = NCI Yeast Anticancer Drug Screen. Data for the wt1 strain (AID 149);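 further: 0% = growth of vehicle-treated wt1 cultures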; settings: S. cerevisiae wt1 strain (SPY 50644) growth inhibition, hits give high values
# Method in brief: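 wt1 yeast, compound-treated; % growth inhibition vs vehicle control.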
# [6] = NCI Yeast Anticancer Drug Screen. Data for the mgt1 strain (AID 153); settings: S. cerevisiae mgt1 mutant growth inhibition, hits give high values
# Method in brief: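 Yeast mgt1 strain (DNA repair/cell-cycle alteration panel) exposed to compounds; growth inhibition measured relative to vehicle-treated controls.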
# [7] = NCI Yeast Anticancer Drug Screen. Data for the rad50 strain (AID 155);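 further: 0% = growth of vehicle-only cultures of the same strain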; settings: S. cerevisiae rad50 strain growth inhibition, hits give high values
# Method in brief: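 Genetically altered yeast (DNA repair pathway); compound treatment; growth inhibition vs vehicle ctrl.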
# [8] = NCI Yeast Anticancer Drug Screen. Data for the mec2-1 strain (AID 157); settings: S. cerevisiae mec2-1 strain, hits give high values
# Method in brief: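 mec2-1 yeast strain, carrying an alteration in DNA damage repair or cell cycle control, was exposed to compounds; growth inhibition was measured relative to vehicle-treated controls.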
# [9] = NCI Yeast Anticancer Drug Screen. Data for the sgs1 mgt1 strain (AID 161);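 further: 0% = growth of cultures given vehicle only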; settings: S. cerevisiae sgs1 mgt1 strain, hits give high values
# Method in brief: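 Growth of a repair-deficient yeast mutant was monitored after compound treatment and expressed as inhibition relative to vehicle-treated cultures.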
# [10] = NCI Yeast Anticancer Drug Screen. Data for the CLN2oe strain (AID 163);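 further: 0% = growth of vehicle-only control cultures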; settings: S. cerevisiae CLN2oe strain, hits give high values
# Method in brief: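 Yeast cells carrying a defined cell-cycle control alteration were exposed to test compounds. Growth inhibition was scored against vehicle-treated control cultures.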
# [11] = NCI Yeast Anticancer Drug Screen. Data for the cln2 rad14 strain (AID 165);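 further: 0% = growth equal to vehicle treated cultures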; settings: S. cerevisiae cln2 rad14 strain, hits give high values
# Method in brief: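 Yeast carrying cln2 and rad14 alterations (cell cycle control and DNA damage repair) were exposed to compounds. Growth inhibition was measured against vehicle-treated controls.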
# [12] = NCI Yeast Anticancer Drug Screen. Data for the bub3 strain (AID 167); settings: S. cerevisiae bub3 mutant strain, hits give high values
# Method in brief: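 Yeast carrying a defined mutation is treated with each compound, and growth is compared with that of vehicle-exposed cells to give inhibition.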
# [13] = NCI Yeast Anticancer Drug Screen. Data for the wt2 strain (AID 169);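 further: 0% = growth of vehicle-treated yeast cultures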; settings: S. cerevisiae wt2 strain growth inhibition, hits give high values
# Method in brief: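 Yeast cells were exposed to test compounds, and growth inhibition was measured relative to vehicle-treated controls.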
# [14] = NCI Yeast Anticancer Drug Screen. Data for the mlh1 rad18 strain (AID 175); settings: S. cerevisiae mlh1 rad18 strain growth inhibition, hits give high values
# Method in brief: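 Growth inhibition of the yeast strain was measured after compound exposure and expressed relative to vehicle-treated controls. The strain carries defined defects in DNA damage repair.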
# [15] = NCI Yeast Anticancer Drug Screen. Data for the rad50EPP+ strain (AID 151);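 further: 0% = growth of vehicle-treated control cultures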; settings: S. cerevisiae rad50 mutant strain, hits give high values
# Method in brief: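 Yeast strain carrying rad50 alteration (rad50EPP+) exposed to compounds; growth inhibition measured relative to vehicle-treated controls.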
# [16] = NCI Yeast Anticancer Drug Screen. Data for the rad14 strain (AID 159);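 further: 0% = growth of vehicle-treated control cultures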; settings: S. cerevisiae rad14 strain growth inhibition, hits give high values
# Method in brief: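 Test compounds were applied to a repair-deficient yeast strain. Its growth was then compared with that of cultures given vehicle alone, and inhibition was expressed relative to those controls.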
# [17] = at 5.0 µM (retest, dose inferred, filed as 0.5)
# [18] = at 50.0 µM (retest, dose inferred, filed as 5.0)
smiles,measurement,setting,value
c1ccc2c(c1)sc1cc3ccncc3cc12,growth inhibition,[1]; at 1.2 µM,6%
same,growth inhibition,[1]; at 3.7 µM,-6%
same,growth inhibition,[1]; at 11.0 µM,-1%
same,growth inhibition,[1]; at 33.0 µM,19%
same,growth inhibition,[1]; at 100.0 µM,95% (active)
same,growth inhibition,[2]; at 1.2 µM,-2%
same,growth inhibition,[2]; at 3.7 µM,-7%
same,growth inhibition,[2]; at 11.0 µM,-7%
same,growth inhibition,[2]; at 33.0 µM,34%
same,growth inhibition,[2]; at 100.0 µM,97% (active)
same,growth inhibition,[3]; at 1.2 µM,-3%
same,growth inhibition,[3]; at 3.7 µM,-1%
same,growth inhibition,[3]; at 11.0 µM,5%
same,growth inhibition,[3]; at 33.0 µM,22%
same,growth inhibition,[3]; at 100.0 µM,97% (active)
O=C([O][Sn]([O]C(=O)c1ccccc1)([c]1ccccc1)[c]1ccccc1)c1ccccc1,growth inhibition,[4]; at 1.2 µM,23%
same,growth inhibition,[4]; at 3.7 µM,21%
same,growth inhibition,[4]; at 11.0 µM,22%
same,growth inhibition,[4]; at 33.0 µM,46%
same,growth inhibition,[4]; at 100.0 µM,81% (active)
same,growth inhibition,[5]; at 1.2 µM,0%
same,growth inhibition,[5]; at 3.7 µM,4%
same,growth inhibition,[5]; at 11.0 µM,-4%
same,growth inhibition,[5]; at 33.0 µM,9%
same,growth inhibition,[5]; at 100.0 µM,78% (active)
same,growth inhibition,[6]; at 1.2 µM,1%
same,growth inhibition,[6]; at 3.7 µM,14%
same,growth inhibition,[6]; at 11.0 µM,20%
same,growth inhibition,[6]; at 33.0 µM,43%
same,growth inhibition,[6]; at 100.0 µM,86% (active)
same,growth inhibition,[7]; at 1.2 µM,20%
same,growth inhibition,[7]; at 3.7 µM,30%
same,growth inhibition,[7]; [17],4%
same,growth inhibition,[7]; at 11.0 µM,27%
same,growth inhibition,[7]; at 33.0 µM,40%
same,growth inhibition,[7]; [18],26%
same,growth inhibition,[7]; at 50.0 µM,68.5%
same,growth inhibition,[7]; at 100.0 µM,88% (active)
same,growth inhibition,[8]; at 1.2 µM,21%
same,growth inhibition,[8]; at 3.7 µM,16%
same,growth inhibition,[8]; [17],12%
same,growth inhibition,[8]; at 11.0 µM,16%
same,growth inhibition,[8]; at 33.0 µM,37%
same,growth inhibition,[8]; [18],52%
same,growth inhibition,[8]; at 50.0 µM,76.8% (active)
same,growth inhibition,[8]; at 100.0 µM,87% (active)
same,growth inhibition,[9]; [17],-11%
same,growth inhibition,[9]; [18],73% (active)
same,growth inhibition,[9]; at 50.0 µM,56.4%
same,growth inhibition,[10]; at 1.2 µM,15%
same,growth inhibition,[10]; at 3.7 µM,16%
same,growth inhibition,[10]; at 11.0 µM,10%
same,growth inhibition,[10]; at 33.0 µM,23%
same,growth inhibition,[10]; at 100.0 µM,57%
same,growth inhibition,[11]; [17],-1%
same,growth inhibition,[11]; [18],77% (active)
same,growth inhibition,[11]; at 50.0 µM,60%
same,growth inhibition,[12]; at 1.2 µM,8%
same,growth inhibition,[12]; at 3.7 µM,2%
same,growth inhibition,[12]; [17],-14%
same,growth inhibition,[12]; at 11.0 µM,10%
same,growth inhibition,[12]; at 33.0 µM,30%
same,growth inhibition,[12]; [18],87% (active)
same,growth inhibition,[12]; at 50.0 µM,58.5%
same,growth inhibition,[12]; at 100.0 µM,83% (active)
same,growth inhibition,[13]; at 1.2 µM,8%
same,growth inhibition,[13]; at 3.7 µM,1%
same,growth inhibition,[13]; at 11.0 µM,20%
same,growth inhibition,[13]; at 33.0 µM,81% (active)
same,growth inhibition,[13]; at 100.0 µM,97% (active)
same,growth inhibition,[1]; at 1.2 µM,1%
same,growth inhibition,[1]; at 3.7 µM,14%
same,growth inhibition,[1]; at 11.0 µM,20%
same,growth inhibition,[1]; at 33.0 µM,43%
same,growth inhibition,[1]; at 100.0 µM,86% (active)
same,growth inhibition,[2]; at 1.2 µM,28%
same,growth inhibition,[2]; at 3.7 µM,26%
same,growth inhibition,[2]; at 11.0 µM,30%
same,growth inhibition,[2]; at 33.0 µM,45%
same,growth inhibition,[2]; at 100.0 µM,84% (active)
same,growth inhibition,[14]; [17],11%
same,growth inhibition,[14]; [18],76% (active)
same,growth inhibition,[14]; at 50.0 µM,50.1%
same,growth inhibition,[3]; at 1.2 µM,0%
same,growth inhibition,[3]; at 3.7 µM,-4%
same,growth inhibition,[3]; at 11.0 µM,-2%
same,growth inhibition,[3]; at 33.0 µM,43%
same,growth inhibition,[3]; at 100.0 µM,88% (active)
Cc1ccc(N)c(S)c1,growth inhibition,[4]; at 1.2 µM,-56%
same,growth inhibition,[4]; at 3.7 µM,-52%
same,growth inhibition,[4]; at 11.0 µM,-12%
same,growth inhibition,[4]; at 33.0 µM,88% (active)
same,growth inhibition,[4]; at 100.0 µM,97% (active)
same,growth inhibition,[15]; at 1.2 µM,-49%
same,growth inhibition,[15]; at 3.7 µM,-39%
same,growth inhibition,[15]; at 11.0 µM,76% (active)
same,growth inhibition,[15]; at 33.0 µM,95% (active)
same,growth inhibition,[15]; at 100.0 µM,91% (active)
same,growth inhibition,[6]; at 1.2 µM,-11%
same,growth inhibition,[6]; at 3.7 µM,-13%
same,growth inhibition,[6]; at 11.0 µM,15%
same,growth inhibition,[6]; at 33.0 µM,98% (active)
same,growth inhibition,[6]; at 100.0 µM,99% (active)
same,growth inhibition,[7]; at 1.2 µM,-34%
same,growth inhibition,[7]; at 3.7 µM,-27%
same,growth inhibition,[7]; [17],1%
same,growth inhibition,[7]; at 11.0 µM,-4%
same,growth inhibition,[7]; at 33.0 µM,91% (active)
same,growth inhibition,[7]; [18],77% (active)
same,growth inhibition,[7]; at 50.0 µM,10.4%
same,growth inhibition,[7]; at 100.0 µM,94% (active)
same,growth inhibition,[8]; at 1.2 µM,-24%
same,growth inhibition,[8]; at 3.7 µM,-15%
same,growth inhibition,[8]; [17],-19%
same,growth inhibition,[8]; at 11.0 µM,-9%
same,growth inhibition,[8]; at 33.0 µM,96% (active)
same,growth inhibition,[8]; [18],75% (active)
same,growth inhibition,[8]; at 50.0 µM,36.3%
same,growth inhibition,[8]; at 100.0 µM,98% (active)
same,growth inhibition,[16]; at 1.2 µM,-43%
same,growth inhibition,[16]; at 3.7 µM,-36%
same,growth inhibition,[16]; at 11.0 µM,-22%
same,growth inhibition,[16]; at 33.0 µM,55%
same,growth inhibition,[16]; at 100.0 µM,96% (active)
same,growth inhibition,[9]; [17],-1%
same,growth inhibition,[9]; [18],36%
same,growth inhibition,[9]; at 50.0 µM,80.3% (active)
same,growth inhibition,[10]; at 1.2 µM,-15%
same,growth inhibition,[10]; at 3.7 µM,-3%
same,growth inhibition,[10]; at 11.0 µM,13%
same,growth inhibition,[10]; at 33.0 µM,93% (active)
same,growth inhibition,[10]; at 100.0 µM,99% (active)
same,growth inhibition,[11]; [17],35%
same,growth inhibition,[11]; [18],63%
same,growth inhibition,[11]; at 50.0 µM,-1.5%
same,growth inhibition,[12]; at 1.2 µM,-35%
same,growth inhibition,[12]; at 3.7 µM,-11%
same,growth inhibition,[12]; [17],15%
same,growth inhibition,[12]; at 11.0 µM,48%
same,growth inhibition,[12]; at 33.0 µM,98% (active)
same,growth inhibition,[12]; [18],92% (active)
same,growth inhibition,[12]; at 50.0 µM,81.5% (active)
same,growth inhibition,[12]; at 100.0 µM,98% (active)
same,growth inhibition,[13]; at 1.2 µM,-48%
same,growth inhibition,[13]; at 3.7 µM,-25%
same,growth inhibition,[13]; at 11.0 µM,-4%
same,growth inhibition,[13]; at 33.0 µM,93% (active)
same,growth inhibition,[13]; at 100.0 µM,99% (active)
same,growth inhibition,[1]; at 1.2 µM,-19%
same,growth inhibition,[1]; at 3.7 µM,-3%
same,growth inhibition,[1]; at 11.0 µM,26%
same,growth inhibition,[1]; at 33.0 µM,98% (active)
same,growth inhibition,[1]; at 100.0 µM,97% (active)
same,growth inhibition,[2]; at 1.2 µM,-29%
same,growth inhibition,[2]; at 3.7 µM,-34%
same,growth inhibition,[2]; at 11.0 µM,14%
same,growth inhibition,[2]; at 33.0 µM,98% (active)
same,growth inhibition,[2]; at 100.0 µM,98% (active)
same,growth inhibition,[14]; [17],20%
same,growth inhibition,[14]; [18],95% (active)
same,growth inhibition,[14]; at 50.0 µM,92.2% (active)
same,growth inhibition,[3]; at 1.2 µM,-48%
same,growth inhibition,[3]; at 3.7 µM,-37%
same,growth inhibition,[3]; at 11.0 µM,-22%
same,growth inhibition,[3]; at 33.0 µM,42%
same,growth inhibition,[3]; at 100.0 µM,90% (active)

# — PubChem BioAssay (NCI)
